# According to PubChem BioAssay:
# Values joined by “and” are separate entries in the source; they are usually repeats but may differ in a detail not shown here. Equal values may be shown once. Active and inactive are the calls of the source.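 How the source made its calls, unless noted: active means mean z-score across replicates of 1.96 or higher in either the MELAS or the Rieske mutant cell line; inactive means the rest.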
# What was measured:
# [1] = Wnt pathway potentiators raising nuclear beta-catenin – imaging, WNT3A-conditioned medium, mouse C2C12, NPC library, primary screen (AID 1117326; in the data active means nuclear beta-catenin stimulation mostly above about 4.2%, no sharp cut-off; inactive means mostly below about 10%); settings: stronger effect = higher value
# [2] = stimulators of insulin release from INS-1E, primary screen, cell-based, 5 mM glucose, NPC library (AID 1117329;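 active means compound raises insulin release from rat beta cells at 5 mM glucose, no numeric limit stated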); settings: rat INS-1E insulin secretion, at 10 µM, stronger effect = higher value
# [3] = growth inhibition of GSK3B-pretreated HCT116 cells – cell-based, CellTiter-Glo, 0.2 to 20 µM (AID 1117336;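 active means compounds lowering colon cancer cell viability after pretreatment blocking the GSK3B kinase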); settings: HCT116 viability after GSK3B inhibitor, at 20 µM, stronger effect = higher value
# [4] = inhibition of endothelial tube formation, primary screen, imaging, VEGF stimulated, CD31 staining, tube area, NPC library (AID 1117340;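 active means compound that reduces growth-factor-driven endothelial tube area in a mixed cell culture, no cutoff stated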); settings: VEGF-stimulated ADSC/ECFC co-culture, at 10 µM, stronger effect = higher value
# [5] = GLP1 release stimulators, primary, NCI-H716, NPC library (AID 1117341;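 active means compound raises GLP1 secretion from the human gut endocrine cells, with no numeric limit stated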); settings: NCI-H716 cells, at 10 µM, stronger effect = higher value
# [6] = HCT116 colon cancer cell growth inhibition, primary screen, CellTiter-Glo luminescence, NPC library (AID 1117342;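 active means compounds that lower survival of HCT116 colon cancer cells in the luminescence readout, no numeric limit stated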); settings: at 20 µM (top of the series)
# [7] = reduced SW480 viability measured with CellTiter-Glo, NPC library, primary (AID 1117343;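 active means compounds that lower viability of the colon cancer cells in the luminescence readout, with no numeric limit stated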); settings: CellTiter-Glo luminescence; at 20 µM (top of the series) unless noted
# [8] = NPC library primary testing for decreased DLD-1 cell viability via CellTiter-Glo (AID 1117346;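 active means compounds that lower survival of DLD-1 colon cancer cells in the luminescence readout, no cutoff given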); settings: DLD-1 viability, CellTiter-Glo luminescence; at 20 µM (top of the series)
# [9] = EMT-state selective cytotoxicity in co-culture – imaging, PC-3E GFP, TEM4-18 mCherry, primary screen (AID 1345086;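 active means compounds killing one labelled cell type while sparing the other, by normalised counts and ratio limits, not self-fluorescent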;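 on all read-outs here: cells exposed to compound for 72 h before imaging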;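 on red/green cell ratio (normalised): normalised mesenchymal count divided by normalised epithelial count so high means epithelial killing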); settings: PC-3E GFP / TEM4-18 mCherry co-culture, imaging cell counts, at 1 µM; for red/green cell ratio (normalised): actives lie on both sides, counts scaled to control wells, 1 = unselective
# [10] = viability loss with induced miR-34 in A549 – imaging, A549 dox-inducible miR-34, nuclei and caspase counts, primary screen (AID 1347080;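 active means compounds whose cell count with miR-34 switched on is under 0.7 times the count with it off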); settings: A549 miR-34 inducible, Hoechst nuclei count, 48 h
# [11] = MELAS cybrid and Rieske KO viability enhancers – cell-based, MELAS cybrids, Rieske KO mouse fibroblasts, CellTiter-Glo, primary screen (AID 1508586); settings: low glucose;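 further: z relative to plate mean and SD of compound and empty wells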
# [12] = molecular target: NAD(+) hydrolase SARM1 (Homo sapiens) (UniProt Q6SZW1); assay: blocking NAD cleavage by SARM1 SAM-TIR – cell lysate, NAD-Glo luminescence (AID 1508614;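 active means compound whose remaining NAD level is above about 45 nM, limit read from the data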); settings: SAM-TIR HEK293T lysate NADase, at 1 µM, stronger effect = higher value
# [13] = P. berghei load reduction in hepatocytes – cell-based, HepG2, luciferase luminescence, HepG2 viability, primary screen (AID 624349; in the data active means parasite load remaining mostly below about 12%, no sharp cut-off; inactive means mostly above about 10%;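 further: 100% = mean of DMSO negative control wells on the same plate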); settings: P. berghei liver stage in HepG2, luciferase luminescence, concentration not given here; parasite load remaining: stronger effect = lower value; viability: measured here: HepG2 viability without parasites
# [14] = compounds altering viability of human ES cells (AID 493140; call rule not given here;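 further: cells exposed to compounds for four days before counting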); settings: human embryonic stem cell survival screen; stronger effect = higher value
# [15] = measured here: epithelial PC-3E GFP cell survival
# [16] = measured here: mesenchymal TEM4-18 mCherry cell survival
# [17] = stronger effect = lower value, cell number ratio, induced over uninduced
# [18] = measured here: relative caspase fold change +Dox/-Dox
# [19] = measured here: total cells with miR-34 induction, stronger effect = lower value
# [20] = measured here: total cells without miR-34 induction
# [21] = MELAS cybrid survival, CellTiter-Glo 48 h, stronger effect = higher value
# [22] = Rieske KO mouse fibroblast survival, CellTiter-Glo 72 h
# NAD(+) hydrolase SARM1 (Homo sapiens), sequence (Q6SZW1 whole entry, looked up): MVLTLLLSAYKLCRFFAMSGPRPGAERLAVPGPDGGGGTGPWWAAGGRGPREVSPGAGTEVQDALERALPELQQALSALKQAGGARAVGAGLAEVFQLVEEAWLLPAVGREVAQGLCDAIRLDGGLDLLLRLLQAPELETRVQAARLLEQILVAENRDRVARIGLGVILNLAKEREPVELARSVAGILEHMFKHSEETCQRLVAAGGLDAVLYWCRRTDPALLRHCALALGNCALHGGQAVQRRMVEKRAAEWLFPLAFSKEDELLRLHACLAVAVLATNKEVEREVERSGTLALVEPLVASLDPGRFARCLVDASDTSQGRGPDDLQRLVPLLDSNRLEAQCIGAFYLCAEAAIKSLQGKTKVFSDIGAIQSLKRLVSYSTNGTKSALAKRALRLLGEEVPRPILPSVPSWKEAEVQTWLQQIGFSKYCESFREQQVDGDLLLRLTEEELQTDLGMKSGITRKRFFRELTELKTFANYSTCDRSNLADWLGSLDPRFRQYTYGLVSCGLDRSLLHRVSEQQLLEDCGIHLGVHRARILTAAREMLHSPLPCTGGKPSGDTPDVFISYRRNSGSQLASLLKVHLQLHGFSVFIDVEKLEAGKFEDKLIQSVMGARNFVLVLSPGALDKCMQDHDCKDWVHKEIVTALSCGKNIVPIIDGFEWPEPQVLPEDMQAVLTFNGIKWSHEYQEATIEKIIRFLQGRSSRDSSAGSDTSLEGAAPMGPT
smiles,measurement,setting,value
CC(=O)NCCCS(=O)(=O)O,nuclear beta-catenin stimulation,[1]; at 10 µM,-1.9% (inactive)
same,nuclear beta-catenin stimulation,"[1]; stimulation, at 2 µM",-0.8%
same,insulin secretion stimulation,[2],-0.1% (inactive)
same,viability decrease,[3],-7.6% (inactive)
same,tube area decrease,[4],3.7% (inactive)
same,GLP1 secretion stimulation,[5],-1.3% (inactive)
same,inhibition of viability,[6],1.8% (inactive)
same,viability decrease (inhibition),[7],4.2% (inactive)
same,viability decrease (inhibition),[8],-2% (inactive)
same,red/green cell ratio (normalised),[9],0.97 (inactive)
same,normalised cell number,[9]; [15],1
same,normalised cell number,[9]; [16],0.97
same,fold change,[10]; [17],0.904 (inactive)
same,fold change,[10]; [18],0.789
same,cell count,[10]; [19],8720
same,cell count,[10]; [20],9650
same,z-score,[11]; [21],-0.172 (inactive)
same,z-score,[11]; [22],0.0861
same,remaining NAD,[12],10 nM (inactive)
Cn1c(=O)c2c(ncn2CC2OCCO2)n(C)c1=O,parasite load remaining,[13],22.8% (inactive)
same,viability,[13],112%
same,nuclear beta-catenin stimulation,[1]; at 10 µM,2.7% (inactive)
same,nuclear beta-catenin stimulation,"[1]; stimulation, at 2 µM",1.1%
same,insulin secretion stimulation,[2],-2.4% (inactive)
same,viability decrease,[3],-0.95% (inactive)
same,tube area decrease,[4],-3.4% (inactive)
same,GLP1 secretion stimulation,[5],-1.2% (inactive)
same,inhibition of viability,[6],16.1% (inactive)
same,viability decrease (inhibition),[7],46.8% (inactive)
same,viability decrease (inhibition),[8],11.7% (inactive)
same,red/green cell ratio (normalised),[9],0.85 (inactive)
same,normalised cell number,[9]; [15],1.16
same,normalised cell number,[9]; [16],0.98
same,fold change,[10]; [17],0.901 (inactive) and 0.895 (inactive)
same,fold change,[10]; [18],0.475 and 1.33
same,cell count,[10]; [19],8400 and 9760
same,cell count,[10]; [20],9320 and 10900
same,z-score,[11]; [21],-0.299 (inactive) and -0.511 (inactive) and 0.326 (inactive)
same,z-score,[11]; [22],-0.174 and -0.641 and -0.268
same,remaining NAD,[12],10 nM (inactive)
CN(C)CCN(Cc1ccc(Cl)cc1)c1ccccn1,survival,[14],0.25 (inactive)
same,parasite load remaining,[13],93.8% (inactive)
same,viability,[13],98.9%
same,nuclear beta-catenin stimulation,[1]; at 10 µM,1.9% (inactive)
same,nuclear beta-catenin stimulation,"[1]; stimulation, at 2 µM",1.4%
same,insulin secretion stimulation,[2],88.8% (active)
same,viability decrease,[3],-112% (inactive)
same,tube area decrease,[4],-2% (inactive)
same,GLP1 secretion stimulation,[5],7% (inactive)
same,inhibition of viability,[6],30.7% (inactive)
same,viability decrease (inhibition),[7],41.9% (inactive)
same,viability decrease (inhibition),[8],2.4% (inactive)
same,red/green cell ratio (normalised),[9],0.8 (inactive)
same,normalised cell number,[9]; [15],1.16
same,normalised cell number,[9]; [16],0.92
same,fold change,[10]; [17],0.853 (inactive)
same,fold change,[10]; [18],1.28
same,cell count,[10]; [19],7570
same,cell count,[10]; [20],8880
same,z-score,[11]; [21],-0.0317 (inactive)
same,z-score,[11]; [22],-0.776
same,remaining NAD,[12],10 nM (inactive)
